Results from paper PMC4336329 (PLoS ONE, 2015).
The campaign covered roughly 310,000 compounds. About 14,000 (4.5%) showed an effect of 50% or more. Effects have a minus sign here. This excerpt belongs to a sample that is enriched for strong results.

Target: human ether-à-go-go-related gene (hERG) potassium channel (human, UniProt Q12809)
Assay: primary screen, population patch clamp on CHO cells stably expressing hERG; higher = less effect of the substance
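Also: peak tail current of the secondary pulse compared with the same well before compound.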

Chain of human ether-à-go-go-related gene (hERG) potassium channel (Q12809 whole entry, looked up): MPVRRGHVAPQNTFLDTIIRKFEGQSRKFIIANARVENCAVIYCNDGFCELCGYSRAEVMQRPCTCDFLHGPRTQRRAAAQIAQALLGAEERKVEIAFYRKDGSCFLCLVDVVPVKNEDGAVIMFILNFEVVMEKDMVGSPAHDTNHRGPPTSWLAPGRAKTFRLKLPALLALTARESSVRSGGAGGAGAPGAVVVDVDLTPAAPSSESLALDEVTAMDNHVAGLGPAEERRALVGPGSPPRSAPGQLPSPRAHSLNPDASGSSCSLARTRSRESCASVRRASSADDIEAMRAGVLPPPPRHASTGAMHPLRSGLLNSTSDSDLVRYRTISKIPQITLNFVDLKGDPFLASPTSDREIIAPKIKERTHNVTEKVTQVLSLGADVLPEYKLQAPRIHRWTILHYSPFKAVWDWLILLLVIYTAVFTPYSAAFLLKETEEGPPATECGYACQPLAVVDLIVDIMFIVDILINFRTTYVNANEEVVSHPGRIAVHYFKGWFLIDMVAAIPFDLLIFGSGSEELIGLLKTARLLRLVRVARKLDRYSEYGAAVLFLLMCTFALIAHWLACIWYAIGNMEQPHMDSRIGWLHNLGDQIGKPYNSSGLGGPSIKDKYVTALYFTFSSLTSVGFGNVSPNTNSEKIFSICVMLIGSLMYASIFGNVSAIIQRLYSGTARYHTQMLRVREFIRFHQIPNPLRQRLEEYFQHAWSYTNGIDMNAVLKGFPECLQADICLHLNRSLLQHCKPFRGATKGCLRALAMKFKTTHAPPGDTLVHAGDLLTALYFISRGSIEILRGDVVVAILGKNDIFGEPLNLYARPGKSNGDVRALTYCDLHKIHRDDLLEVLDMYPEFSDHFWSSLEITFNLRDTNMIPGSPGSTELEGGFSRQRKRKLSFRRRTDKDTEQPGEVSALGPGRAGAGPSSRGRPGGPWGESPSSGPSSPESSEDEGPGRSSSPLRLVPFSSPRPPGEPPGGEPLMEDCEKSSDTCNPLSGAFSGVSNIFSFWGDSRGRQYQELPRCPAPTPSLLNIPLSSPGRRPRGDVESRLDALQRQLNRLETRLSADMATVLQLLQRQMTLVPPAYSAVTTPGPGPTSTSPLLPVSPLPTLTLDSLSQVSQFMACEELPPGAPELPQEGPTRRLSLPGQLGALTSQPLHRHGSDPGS

| Compound | hERG current change (%, negative = inhibition) at 10uM [%] |
| --- | --- |
| Cl.OC1(CN2CCOCC2)C2CC3CC(C2)CC1C3 (centres unmarked) | 11 |
| CCOc1ccccc1OCCCC(=O)NNC(=O)c1nn(C)c(=O)c2ccccc12 | -20.3 |
| COc1ccc(NC(=O)CSc2nc3ccccc3c(=O)n2CCCC(=O)NCC2CCCO2)c(OC)c1 (centres unmarked) | -33.8 |
| O=C(Nc1ccccc1F)Nc1cc(S(=O)(=O)N2CCOCC2)ccc1N1CCCC1 | -19 |
| Cc1cccn2c(=O)c3cc(C(=O)NC4CCCC4)n(C)c3nc12 | 1.13 |
| CCOc1ccc(NC(=O)CSc2nc3ccccc3c(=O)n2CCCC(=O)NCC2CCCO2)cc1 (centres unmarked) | 3.34 |
| CO/N=C/NC(=O)Cc1cn(-c2ncc(C(F)(F)F)cc2Cl)c2ccccc12 | 3.84 |
| CCOC(=O)C1CCN(C(=O)CN(c2cc(Cl)ccc2OC)S(=O)(=O)c2ccccc2)CC1 | -67 |
| Cc1ccc(N2C(=O)C3C(C2=O)C(C(=O)c2ccc(Cl)cc2)N2CCCC32)cc1 (centres unmarked) | 2.31 |
| COc1ccc(-n2nc(C(=O)NCC(=O)NCc3ccc(F)cc3)c3ccccc3c2=O)cc1 | -12.1 |
| COc1c(O)cccc1[C@@H](O)C1CCN(CCc2ccc(F)cc2)CC1 | -55.8 |
| CC(NS(=O)(=O)c1ccc(Cl)cc1)C(=O)NCCC1=CCCCC1 (centres unmarked) | -5.41 |
| Cc1cccc(NC(=S)Nc2cccc3ccccc23)c1 | 15.9 |
| Cc1cccc(OCC(=O)Nc2nnc(-c3ccco3)s2)c1 | -1.94 |
| CC(C)CCNC(=O)C1CCCN(S(=O)(=O)c2ccc(-n3cnnn3)cc2)C1 (centres unmarked) | 22.5 |
| COc1ccc(C)cc1-n1c(SCC(=O)Nc2cccc(C(=O)O)c2)nc2ccccc2c1=O | 12 |
| c1ccc2c(CNC3CCCCCC3)c[nH]c2c1 | -20.8 |
| CCc1ccc(NC(=O)C2CCN(S(=O)(=O)c3ccc4[nH]c(=O)ccc4c3)CC2)cc1 | 3.6 |
| CCc1ccc(C(=O)NNC(=O)C2CSC3(C)CCC(=O)N23)cc1 (centres unmarked) | -6.99 |
| Cc1ccc(CNC(=O)COC(=O)C2CCN(S(=O)(=O)c3cccs3)CC2)cc1 | -50.5 |
| O=C(C1CCCN1S(=O)(=O)c1cccc2nsnc12)N1CCN(c2ccccc2)CC1 (centres unmarked) | -69.5 |
| COc1ccc(-c2nc3ccccc3c(=O)n2CCOc2cccc(C)c2C)cc1 | 15 |

| Compound | hERG current change (%, negative = inhibition) at 10uM [%] |
| --- | --- |
| COc1ccc(CN(C(=O)c2cccs2)C(C(=O)NC2CCCCC2)c2ccc3ncccc3c2)cc1 (centres unmarked) | -47.9 |
| CCN(c1ccccc1)S(=O)(=O)c1cccc(C(=O)NCC(c2ccco2)N2CCCC2)c1 (centres unmarked) | -59.3 |
| O=C(CCn1nc(-c2ccc(Cl)cc2)ccc1=O)N1CCC2(CC1)OCCO2 | -39.8 |
| O=C(CCn1nc(-c2ccccc2)ccc1=O)NCCCN1CCCCCC1 | -73 |
| Cc1cccc(N2CCN(C(=O)COc3cccc4c3OC(C)(C)C4)CC2)c1C | -2.16 |
| COc1ccc(N(C(=O)c2ccc(S(=O)(=O)N3CCCC3)cc2)C2C=CS(=O)(=O)C2)cc1 (centres unmarked) | -31.9 |
| CN(C)C1(CNC(=O)C2CCN(S(=O)(=O)c3ccccc3C(F)(F)F)CC2)CCCCC1 | -29.8 |
| CCCCNC(=S)Nc1ccc(F)cc1 | 20.6 |
| COc1ccc(CNC(=O)CN(Cc2ccccc2)C(=O)CCC(=O)Nc2ccccn2)cc1 | -55.9 |
| Cc1ccc(NC(=O)N(CCCN2CCOCC2)Cc2cccs2)cc1C | -47.6 |
| O=C(C1CCOCC1)N1CCC(CO)(CCc2ccccc2)CC1 | 5.29 |
| O=C(Nc1ccc(C(=O)N2CCC(O)(c3ccc(Cl)c(C(F)(F)F)c3)CC2)cc1)c1ccc(Br)o1 | 8.21 |
| COc1ccc(Nc2ccc([N+](=O)[O-])cc2[N+](=O)[O-])cc1 | -32.5 |
| COc1cccc(OC)c1CN1CCCC(C(=O)c2cccc(Cl)c2)C1 (centres unmarked) | -69 |
| O=C(CCCNC(=O)c1ccc(Cl)cc1)Nc1ccccc1F | 7 |
| CCOC(=O)c1c(-c2cccs2)csc1NC(C)=O | -1.29 |
| O=C(O)c1cc(-c2ccc3c(c2)OCO3)nc2ccc(Br)cc12 | 9.07 |
| OC(CN=c1sc2ccccc2n1CC(O)COc1ccccc1)COc1ccccc1 (centres unmarked) | -1.46 |
| O=C(Nc1ccc(O)c(C(=O)O)c1)c1ccc2c(c1)C(=O)N(CC1CCCO1)C2=O (centres unmarked) | 6.21 |
| CCn1cc(CNCc2cn(-c3ccccc3C)nc2-c2ccc(OC)c(F)c2)cn1 | -22 |
| O=C(Cc1ccccc1)NCc1ccc(-n2cccc2)cc1 | 29.3 |
| Cc1ccc2c(CC(=O)NCC3(N4CCOCC4)CCCCC3)coc2c1C | -25.5 |

| Compound | hERG current change (%, negative = inhibition) at 10uM [%] |
| --- | --- |
| CN=c1sc2ccccc2n1CC(O)c1ccccc1 (centres unmarked) | -21.4 |
| CC1CCCCC1NC(=O)CSc1ccc([N+](=O)[O-])cc1 (centres unmarked) | -52.6 |
| CC(C)C(C(=O)Nc1ccccc1F)N1C(=O)c2ccccc2C1=O (centres unmarked) | -3.78 |
| Cc1cccc(CCNC(=O)C2CCC(=O)N(Cc3ccc(Cl)cc3)C2)n1 (centres unmarked) | 5.05 |
| CCN(CC)CCNC(=O)c1ccc(Sc2ccc(Cl)cc2)c(NC(C)=O)c1 | -61.7 |
| O=C(Cc1csc(NC(=O)c2ccccc2)n1)NO | 8.93 |
| O=C(NCc1ccccc1Cl)C1=CC=CN2CCS(=O)(=O)N=C12 | -11.1 |
| COc1ccc(/C=N/N2CCOCC2)cc1Cn1nc(C)c([N+](=O)[O-])c1C | -10.8 |
| Cc1occc1-c1nnc(SCC(=O)NC(C)(C)C)n1C(C)c1ccccc1 (centres unmarked) | -11.8 |
| CSc1ccccc1C(=O)C1CCCN(Cc2ccn[nH]2)C1 (centres unmarked) | -8.34 |
| COc1ccc2cc(C(c3nnnn3Cc3ccc(F)cc3)N3CCCCCC3)c(=O)[nH]c2c1 (centres unmarked) | -23.3 |
| COc1ccc2nc(C)c3c(c2c1)OC(C(C)(Cl)Br)C3 (centres unmarked) | -34 |
| COC(=O)c1cc(S(=O)(=O)NCC2CCN(Cc3ccc(F)cc3)CC2)c[nH]1 | -57 |
| O=C(COc1cccnc1[N+](=O)[O-])N1N=C(c2ccc(Cl)cc2)CC1c1ccco1 (centres unmarked) | 16.9 |
| CC(=O)c1ccc(OCc2cc(C(=O)NCCc3ccc(Cl)cc3)no2)cc1 | -29.7 |
| CCCNC(=O)C(Cc1ccc(I)cc1)NC(=O)c1ccc(C#N)cc1 (centres unmarked) | 8.48 |
| O=C(c1ccccc1)c1cccc(NC(=O)c2ccc(Br)o2)c1 | -61.1 |
| CC(=O)Nc1ccccc1OCC(=O)NC1CCCCC1C (centres unmarked) | 8.59 |
| COc1cccc(NC(=O)c2ccc(OC(F)(F)F)cc2)c1 | 1.07 |
| Cn1c(CN2CCN(C(=O)c3ccc(F)cc3)CC2)nc2cc([N+](=O)[O-])ccc21 | -67.5 |
| Cc1ccc(NC(=O)[C@H](NC(=O)[C@@H]2Cc3ccccc3CN2)c2ccccc2)c(C)c1 | -60.7 |
| CNc1ncc(C(=O)c2ccccc2)s1 | -1.56 |

| Compound | hERG current change (%, negative = inhibition) at 10uM [%] |
| --- | --- |
| CC(C)(C)c1nnc(N/N=C/c2ccccc2O)n(N)c1=O | -35 |
| CC(=O)N1N=C2/C(=C/c3ccccc3)CCCC2C1c1ccccc1 (centres unmarked) | -10.5 |
| COc1ccc(C(=O)NC2=C(C#N)CCC2)cc1OC | 9.08 |
| C/C(CC1CC(COCCC(C)C)OC1=O)=N\NC(N)=S (centres unmarked) | 4.37 |
| O=C1NC(=Nc2ccccc2)c2ccc([N+](=O)[O-])cc21 | 3.21 |
| O=C(O)C1CC=CCC1C(=O)Nc1cccc(C(=O)N2CCCCC2)c1 (centres unmarked) | -5.25 |
| COc1ccc(CN(CCN(C)C)c2ccccn2)cc1.O=C(O)/C=C\C(=O)O | -38.5 |
| N#Cc1ccccc1S(=O)(=O)N1CCC(C(=O)NCc2ccccc2CN2CCCC2)CC1 | -69.1 |
| COc1ccc(N(C(=O)c2ccco2)S(=O)(=O)c2cc(OC)ccc2OC)cc1 | -19.3 |
| CCOCc1[nH]c(=S)[nH]c(=O)c1Cc1ccc(OCC)cc1 | 9.49 |
| COc1ccc(NC(=O)CCCN2C(=O)C(c3ccccc3)Oc3cccnc32)cc1OC (centres unmarked) | 1.23 |
| Cc1cc(NC(=O)CCC(=O)N(CC(=O)NC2CCCC2)c2ccc(Cl)cc2)no1 | -16.7 |
| COc1ccc(C(=O)C[n+]2cn(C(F)F)c3ccccc32)c(F)c1.[Br-] | -4.45 |
| O=C(CN1CCC(n2cnc3cc(F)ccc32)CC1)Nc1ccccc1Br | -87.8 |
| COc1ccc(C(=O)N(Cc2ccco2)Cc2cccs2)c(O)c1 | -6.63 |
| CCCn1c(SCC(=O)Nc2ccccc2OC)nnc1-c1ccco1 | -68.5 |
| CCN(CC(=O)Nc1c(F)cccc1F)C(=O)c1cccc(-n2cccc2)c1 | -27.1 |
| Cc1ccc(C)n1CCN1CCN(C(=O)CC#N)CC1 | 16.3 |
| Cl.Clc1ccc(CN2C3=NCCCN3c3ccccc32)c(Cl)c1 | -66 |
| O=C(Cc1cccs1)NCc1cccc(F)c1 | 14.4 |
